This is an account of results in PubChem BioAssay (EPA / NIEHS).

Records with an inconclusive call do not appear. Active and inactive are the calls of the source. The calls were made as follows, unless noted: active = hit-call score of the fitted dose curve at least 0.9, where 1 is the maximum; inactive = score below 0.9.

Experiment [1] deals with Glucocorticoid receptor (Homo sapiens) (UniProt P04150). The experiment in a line: ATG_GR_TRANS: Attagene TRANS-FACTORIAL HepG2 Assay for human Glucocorticoid Receptor (GR) (AID 2282978; active = hit-call score of the fitted dose curve at least 0.9, where 1 is the maximum;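 also: activators score as hits since higher reporter transcript over DMSO is fitted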). As to conditions: HepG2 Attagene TRANS GR reporter, mRNA transcription. In short, it runs like this: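 Fluorescent capillary-electrophoresis quantitation of reporter mRNA is the readout, taken 24 h after dosing human HepG2 cells carrying transiently transfected GAL4-UAS reporter units activated by chimeric NR-GAL4 fusions; activity scored as induction over DMSO.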

Experiment [2] concerns the target Bile acid receptor (Homo sapiens) (UniProt Q96RI1). The experiment in a line: ATG_FXR_TRANS: Attagene TRANS-FACTORIAL HepG2 Assay for Farnesoid X Receptor (FXR) (AID 2282979; active = hit-call score of the fitted dose curve at least 0.9, where 1 is the maximum;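 also: hits raise reporter mRNA above DMSO so AC50 marks FXR activation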). As to conditions: HepG2 Attagene TRANS FXR-GAL4 reporter transcription. In short, it runs like this:
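Chimeric FXR-GAL4 activity in transiently transfected human HepG2 liver cells is scored as induction of reporter mRNA after 24 h of dosing. Detection uses RT-PCR with fluorescent labelling and capillary electrophoresis, with DMSO serving as baseline.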

Experiment [3] in a line: ATG_M_06_TRANS: Attagene TRANS-FACTORIAL HepG2 Assay for M06 Transcription Factor (Internal Marker) (AID 2282983; active = hit-call score of the fitted dose curve at least 0.9, where 1 is the maximum). The following applies: HepG2 Attagene TRANS M06 internal marker reporter. In short, it runs like this:
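Measured by capillary electrophoresis of fluorescently labelled RT-PCR products, this endpoint reflects reporter mRNA in HepG2 cells harbouring exogenous NR-GAL4 reporter constructs after 24 h exposure, with DMSO as baseline.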

A short description of experiment [4]: ATG_M_32_TRANS: Attagene TRANS-FACTORIAL HepG2 Assay for M32 Transcription Factor (Internal Marker) (AID 2282984; active = hit-call score of the fitted dose curve at least 0.9, where 1 is the maximum). As to conditions: HepG2 Attagene TRANS M32 internal marker reporter. In short, it runs like this:
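HepG2 cells transiently transfected with multiple GAL4-UAS reporter transcription units, dosed for 24 hours; reporter mRNA quantified by RT-PCR, 6-FAM primer extension, HpaI digestion and capillary electrophoresis. Gain-of-signal fitted versus DMSO baseline; internal background-control marker.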

Experiment [5] addresses Nuclear receptor subfamily 4 group A member 2 (Homo sapiens) (UniProt P43354). Description: ATG_NURR1_TRANS: Attagene TRANS-FACTORIAL HepG2 Assay for human Nuclear Receptor Related Protein 1 (NURR1) (AID 2282985; active = hit-call score of the fitted dose curve at least 0.9, where 1 is the maximum). As to conditions: HepG2 Attagene TRANS reporter, mRNA readout. In short, it runs like this: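 HepG2 cells transiently transfected with GAL4-UAS reporter units and chimeric NR-Gal4 constructs; chemical exposure 24 h. Reporter mRNA quantified by RT-PCR, fluorescent labelling and capillary electrophoresis; gain of signal fitted relative to DMSO baseline.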

The target in experiment [6] is Transcriptional activator Myb (Homo sapiens) (UniProt P10242). Description: ATG_Myb_CIS: Attagene CIS-FACTORIAL HepG2 Assay for human Myeloblastosis (Myb) Proto-Oncogene Transcription Factor (AID 2282986). The following applies: HepG2 Attagene CIS-FACTORIAL Myb reporter transcription; actives raise or lower the signal. In short, it runs like this: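 Reporter transcript levels, quantified by fluorescent RT-PCR and capillary electrophoresis, serve as the read-out. Transfected HepG2 cells carrying cis-promoter reporter units are dosed for 24 hours, and curves are fitted bidirectionally against DMSO controls.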

Experiment [7] has as its target Nuclear respiratory factor 1 (Homo sapiens) (UniProt Q16656). The experiment in a line: ATG_NRF1_CIS: Attagene CIS-FACTORIAL HepG2 Assay for human Nuclear Respiratory Factor 1 (NRF1) Orphan Gene (AID 2282987). As to conditions: HepG2 NRF1 cis-element reporter, Attagene multiplex; actives raise or lower the signal. In short, it runs like this: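 Multiplexed cis-reporter assay, HepG2 cells, 24 h treatment. Total RNA → oligo(dT) RT → PCR with reporter-specific primers → 6-FAM primer extension → HpaI cut → CE. Bidirectional fit vs DMSO.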

Experiment [8] can be described thus: ATG_NFI_CIS: Attagene CIS-FACTORIAL HepG2 Assay for human Nuclear Factor I (NFI) (AID 2282989). As to conditions: HepG2 cis-regulatory reporter, NFI response element transcription; actives raise or lower the signal. In short, it runs like this: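 Transfected HepG2 liver cells, exposed 24 h, supplied total RNA for oligo(dT) reverse transcription and reporter-specific PCR. Labelled, HpaI-cut fragments were sized by capillary electrophoresis; DMSO set the baseline for bidirectional fitting.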

Experiment [9] addresses Myc proto-oncogene protein (Homo sapiens) (UniProt P01106). Description: ATG_Myc_CIS: Attagene CIS-FACTORIAL HepG2 Assay for human Myelocytomatosis (Myc) Proto-Oncogene Transcription Factor (AID 2282990). The following applies: HepG2, Attagene cis-reporter transcription factor activity; actives raise or lower the signal. In short, it runs like this:
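Multiplexed cis-reporter transcription in HepG2 cells after 24 h chemical treatment. Reporter mRNA measured by RT-PCR and capillary electrophoresis fluorescence; activity fitted bidirectionally against DMSO control.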

A short description of experiment [10]: ATG_Oct_MLP_CIS: Attagene CIS-FACTORIAL HepG2 Assay for human Octamer-Binding Transcription Factor (Oct) (AID 2282993). As to conditions: HepG2 Attagene cis-factorial Oct reporter, mRNA; actives raise or lower the signal. In short, it runs like this: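 Using HepG2 cells bearing transfected cis-reporter constructs, mRNA induction was read after 24 h by fluorescent RT-PCR and capillary electrophoresis, with DMSO defining baseline for gain- or loss-of-signal fits.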

Experiment [11] addresses Cellular tumor antigen p53 (Homo sapiens) (UniProt P04637). The experiment in a line: ATG_p53_CIS: Attagene CIS-FACTORIAL HepG2 Assay for human p53 Transcription Factor (AID 2282994). As to conditions: HepG2 p53 cis-element reporter, Attagene mRNA; actives raise or lower the signal. In short, it runs like this: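 Using HepG2 hepatoma cells carrying cis-acting multiplexed reporters, mRNA induction is detected after a 24 h exposure. Gain- and loss-of-signal responses are fitted relative to DMSO-treated cells.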

Experiment [12] in a line: BSK_3C_TissueFactor: BioMAP Diversity Plus: 3C Assay for Tissue Factor Biomarker Activity (AID 2282997). The following applies: BioMAP 3C HUVEC, tissue factor biomarker readout; actives raise or lower the signal. In short, it runs like this: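 Values derive from bidirectional curve fitting against DMSO of Tissue Factor ELISA signals, taken 24 h after dosing primary human umbilical vein endothelial cells.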

Experiment [13] in a line: BSK_3C_uPAR: BioMAP Diversity Plus: 3C Assay for Urokinase-type plasminogen activator receptor (uPAR) Biomarker Activity (AID 2282998). The following applies: BioMAP 3C HUVEC, uPAR biomarker ELISA; actives raise or lower the signal. In short, it runs like this:
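In this endothelial cell-based assay, human umbilical vein primary cells were treated with chemicals and harvested at 24 h. uPAR was quantified using ELISA, with gains or losses fitted relative to DMSO controls.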
For orientation: In an ELISA, binding on a coated surface is turned into a signal by an enzyme label.

Experiment [14] in a line: BSK_3C_VCAM1: BioMAP Diversity Plus: 3C Assay for Vascular cell adhesion molecule 1 (VCAM1) Biomarker Activity (AID 2282999). As to conditions: BioMAP 3C HUVEC, VCAM1 ELISA, cytokine-stimulated; actives raise or lower the signal. In short, it runs like this:
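Human umbilical vein endothelial cells were dosed with compound for 24 h, after which cell-surface VCAM-1 was quantified by ELISA. Bidirectional curve fitting used DMSO as negative control and activity baseline.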

Experiment [15] can be described thus: BSK_4H_Eotaxin3: BioMAP Diversity Plus: 4H Assay for Eotaxin 3 Biomarker Activity (AID 2283000). As to conditions: primary human endothelial cells (HUVEC); actives raise or lower the signal. In short, it runs like this: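 Endothelial primary cells (human umbilical vein) exposed to compound for 24 h. ELISA detection of Eotaxin-3.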
For experiment [16], the target named is Oxysterols receptor LXR-beta (Homo sapiens) (UniProt P55055). The experiment in a line: ATG_LXRb_TRANS: Attagene TRANS-FACTORIAL HepG2 Assay for human Liver X Receptor beta (LXRb) (AID 2282981; active = hit-call score of the fitted dose curve at least 0.9, where 1 is the maximum). As to conditions: HepG2 Attagene TRANS GAL4-LXRb reporter, mRNA. In short, it runs like this: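 HepG2 cells transiently transfected with multiple reporter transcription units carrying chimeric NR-Gal4 proteins acting on GAL4-UAS reporters; compound exposure 24 h. Reporter mRNA quantified by RT-PCR, 6-FAM labelling, HpaI digestion and capillary electrophoresis; gain of signal versus DMSO.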

Experiment [17] has as its target Hepatocyte nuclear factor 4-alpha (Homo sapiens) (UniProt P41235). Description: ATG_HNF4a_TRANS: Attagene TRANS-FACTORIAL HepG2 Assay for human Hepatocyte Nuclear Factor 4 alpha (HNF4a) (AID 2282982; active = hit-call score of the fitted dose curve at least 0.9, where 1 is the maximum). The following applies: HepG2 HNF4a transactivation reporter, mRNA readout. In short, it runs like this:
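HepG2 cells transiently transfected with multiplexed GAL4-UAS reporter units responsive to chimeric NR-GAL4 proteins; compound exposure 24 h. Reporter mRNA quantified by RT-PCR, 6-FAM labelling, HpaI digestion and capillary electrophoresis; gain of signal versus DMSO baseline.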

Experiment [18] is described as follows: ATG_NF_kB_CIS: Attagene CIS-FACTORIAL HepG2 Assay for human Nuclear Factor Kappa B (NF-kB) (AID 2282991). As to conditions: HepG2 Attagene cis-factorial NF-kB reporter mRNA; actives raise or lower the signal. In short, it runs like this: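 Transient MRTU transfection of human HepG2 liver cells → 24 h chemical exposure → total RNA, oligo(dT) RT → PCR, 6-FAM primer extension, HpaI digest 2 h 37 C → CE fragment analysis. Bidirectional fitting, DMSO negative control.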

The nature of experiment [19]: ATG_NRF2_ARE_CIS: Attagene CIS-FACTORIAL HepG2 Assay for human Nuclear Factor Erythroid 2 Related Factor 2 (NFR2) response to Antioxidant Response Elements (ARE) (AID 2282992). The following applies: HepG2 Attagene ARE/NRF2 reporter, transcription factor activity; actives raise or lower the signal. In short, it runs like this:
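Cis-factorial assay: transfected HepG2 reporter library, 24 h dosing, mRNA readout via RT-PCR/CE; DMSO-referenced bidirectional analysis.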

Experiment [20] has as its target Oxysterols receptor LXR-alpha (Homo sapiens) (UniProt Q13133). The experiment in a line: ATG_LXRa_TRANS: Attagene TRANS-FACTORIAL HepG2 Assay for human Liver X Receptor alpha (LXRa) (AID 2282980; active = hit-call score of the fitted dose curve at least 0.9, where 1 is the maximum). The following applies: HepG2 Attagene TRANS reporter, LXRa transactivation. In short, it runs like this:
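Transient HepG2 transfectants, 24 h dosing, RT-PCR/CE mRNA reporter quantitation; gain-of-signal vs DMSO.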

Chain of Bile acid receptor (Homo sapiens) (Q96RI1 whole entry, looked up, the tested form may be a part): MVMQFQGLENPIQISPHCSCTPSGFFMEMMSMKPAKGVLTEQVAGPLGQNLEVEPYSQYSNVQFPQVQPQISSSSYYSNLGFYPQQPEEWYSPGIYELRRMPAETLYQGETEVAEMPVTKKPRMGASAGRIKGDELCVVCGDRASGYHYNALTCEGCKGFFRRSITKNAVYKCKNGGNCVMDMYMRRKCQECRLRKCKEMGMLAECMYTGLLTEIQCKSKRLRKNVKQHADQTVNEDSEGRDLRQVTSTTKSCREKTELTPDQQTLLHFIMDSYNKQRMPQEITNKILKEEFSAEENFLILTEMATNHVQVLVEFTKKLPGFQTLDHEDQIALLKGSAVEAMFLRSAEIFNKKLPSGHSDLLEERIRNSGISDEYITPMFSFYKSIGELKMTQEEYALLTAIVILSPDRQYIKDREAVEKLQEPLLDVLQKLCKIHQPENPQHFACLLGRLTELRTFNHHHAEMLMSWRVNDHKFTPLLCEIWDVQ
Chain of Nuclear receptor subfamily 4 group A member 2 (Homo sapiens) (P43354 whole entry, looked up, the tested form may be a part): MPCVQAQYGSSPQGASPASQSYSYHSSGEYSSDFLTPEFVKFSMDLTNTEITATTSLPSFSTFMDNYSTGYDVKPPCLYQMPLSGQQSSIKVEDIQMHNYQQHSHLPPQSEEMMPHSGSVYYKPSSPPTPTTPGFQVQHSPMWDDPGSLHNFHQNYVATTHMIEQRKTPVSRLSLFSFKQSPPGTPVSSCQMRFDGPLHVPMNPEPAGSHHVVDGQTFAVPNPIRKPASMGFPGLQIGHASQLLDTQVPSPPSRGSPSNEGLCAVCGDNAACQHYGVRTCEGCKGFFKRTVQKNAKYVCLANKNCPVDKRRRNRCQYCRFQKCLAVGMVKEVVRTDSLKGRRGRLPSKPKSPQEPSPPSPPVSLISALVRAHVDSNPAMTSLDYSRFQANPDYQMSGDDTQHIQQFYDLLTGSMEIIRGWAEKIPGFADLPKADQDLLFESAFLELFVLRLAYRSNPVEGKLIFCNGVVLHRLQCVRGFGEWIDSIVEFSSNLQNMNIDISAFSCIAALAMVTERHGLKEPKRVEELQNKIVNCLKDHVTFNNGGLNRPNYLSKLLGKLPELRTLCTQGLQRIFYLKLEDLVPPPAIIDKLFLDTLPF
Chain of Hepatocyte nuclear factor 4-alpha (Homo sapiens) (P41235 whole entry, looked up, the tested form may be a part): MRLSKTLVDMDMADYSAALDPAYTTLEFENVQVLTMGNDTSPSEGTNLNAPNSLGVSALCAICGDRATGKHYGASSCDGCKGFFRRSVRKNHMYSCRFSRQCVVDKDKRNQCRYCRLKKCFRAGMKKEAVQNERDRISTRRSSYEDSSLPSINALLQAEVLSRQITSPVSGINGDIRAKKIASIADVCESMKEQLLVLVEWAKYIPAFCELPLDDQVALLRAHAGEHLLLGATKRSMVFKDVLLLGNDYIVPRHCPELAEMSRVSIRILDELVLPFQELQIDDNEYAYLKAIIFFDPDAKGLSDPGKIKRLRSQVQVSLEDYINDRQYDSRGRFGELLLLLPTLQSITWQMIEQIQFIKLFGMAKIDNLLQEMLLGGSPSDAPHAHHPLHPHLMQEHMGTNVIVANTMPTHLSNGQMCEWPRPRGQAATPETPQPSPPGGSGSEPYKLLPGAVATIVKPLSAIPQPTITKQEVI
Chain of Transcriptional activator Myb (Homo sapiens) (P10242 whole entry, looked up): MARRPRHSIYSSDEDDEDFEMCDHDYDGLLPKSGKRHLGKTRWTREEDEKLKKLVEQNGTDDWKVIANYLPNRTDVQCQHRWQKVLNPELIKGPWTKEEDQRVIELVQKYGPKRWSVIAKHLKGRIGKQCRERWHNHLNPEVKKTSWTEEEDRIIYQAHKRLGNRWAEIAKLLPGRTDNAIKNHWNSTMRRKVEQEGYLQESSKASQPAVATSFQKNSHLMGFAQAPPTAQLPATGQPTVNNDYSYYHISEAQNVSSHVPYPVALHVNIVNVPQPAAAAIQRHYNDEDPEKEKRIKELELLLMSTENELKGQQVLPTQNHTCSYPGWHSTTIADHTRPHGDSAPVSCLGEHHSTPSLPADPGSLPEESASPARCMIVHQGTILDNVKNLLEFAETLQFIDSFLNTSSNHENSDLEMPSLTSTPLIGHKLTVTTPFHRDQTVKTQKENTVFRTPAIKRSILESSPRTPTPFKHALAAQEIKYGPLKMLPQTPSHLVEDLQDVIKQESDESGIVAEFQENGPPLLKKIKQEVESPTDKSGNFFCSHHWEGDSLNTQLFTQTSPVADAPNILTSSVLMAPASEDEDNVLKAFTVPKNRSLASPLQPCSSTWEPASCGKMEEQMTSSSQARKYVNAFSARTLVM
Chain of Cellular tumor antigen p53 (Homo sapiens) (P04637 whole entry, looked up): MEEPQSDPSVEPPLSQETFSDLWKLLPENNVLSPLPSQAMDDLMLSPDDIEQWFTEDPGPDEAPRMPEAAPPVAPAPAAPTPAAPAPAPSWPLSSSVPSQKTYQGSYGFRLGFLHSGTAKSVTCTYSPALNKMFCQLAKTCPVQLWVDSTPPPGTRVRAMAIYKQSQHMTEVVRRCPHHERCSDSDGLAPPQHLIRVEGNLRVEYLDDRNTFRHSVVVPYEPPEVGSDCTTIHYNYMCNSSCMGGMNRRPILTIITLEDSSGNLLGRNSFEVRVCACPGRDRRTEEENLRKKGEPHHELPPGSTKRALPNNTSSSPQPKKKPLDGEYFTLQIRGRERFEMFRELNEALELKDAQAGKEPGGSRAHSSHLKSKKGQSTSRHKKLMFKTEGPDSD
Chain of Nuclear respiratory factor 1 (Homo sapiens) (Q16656 whole entry, looked up): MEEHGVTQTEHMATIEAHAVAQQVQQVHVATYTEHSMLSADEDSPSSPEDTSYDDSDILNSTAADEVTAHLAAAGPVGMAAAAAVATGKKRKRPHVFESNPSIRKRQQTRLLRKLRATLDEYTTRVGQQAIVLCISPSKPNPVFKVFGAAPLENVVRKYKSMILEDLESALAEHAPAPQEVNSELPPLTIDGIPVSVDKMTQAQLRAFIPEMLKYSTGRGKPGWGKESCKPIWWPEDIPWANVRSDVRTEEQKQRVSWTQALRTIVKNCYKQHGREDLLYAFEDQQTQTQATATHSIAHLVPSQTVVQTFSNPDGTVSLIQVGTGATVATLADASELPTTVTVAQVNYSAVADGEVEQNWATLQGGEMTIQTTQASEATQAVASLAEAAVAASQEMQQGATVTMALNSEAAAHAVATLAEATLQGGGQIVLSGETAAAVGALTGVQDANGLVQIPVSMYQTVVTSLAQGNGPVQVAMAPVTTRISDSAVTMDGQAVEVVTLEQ
Chain of Glucocorticoid receptor (Homo sapiens) (P04150 whole entry, looked up, the tested form may be a part): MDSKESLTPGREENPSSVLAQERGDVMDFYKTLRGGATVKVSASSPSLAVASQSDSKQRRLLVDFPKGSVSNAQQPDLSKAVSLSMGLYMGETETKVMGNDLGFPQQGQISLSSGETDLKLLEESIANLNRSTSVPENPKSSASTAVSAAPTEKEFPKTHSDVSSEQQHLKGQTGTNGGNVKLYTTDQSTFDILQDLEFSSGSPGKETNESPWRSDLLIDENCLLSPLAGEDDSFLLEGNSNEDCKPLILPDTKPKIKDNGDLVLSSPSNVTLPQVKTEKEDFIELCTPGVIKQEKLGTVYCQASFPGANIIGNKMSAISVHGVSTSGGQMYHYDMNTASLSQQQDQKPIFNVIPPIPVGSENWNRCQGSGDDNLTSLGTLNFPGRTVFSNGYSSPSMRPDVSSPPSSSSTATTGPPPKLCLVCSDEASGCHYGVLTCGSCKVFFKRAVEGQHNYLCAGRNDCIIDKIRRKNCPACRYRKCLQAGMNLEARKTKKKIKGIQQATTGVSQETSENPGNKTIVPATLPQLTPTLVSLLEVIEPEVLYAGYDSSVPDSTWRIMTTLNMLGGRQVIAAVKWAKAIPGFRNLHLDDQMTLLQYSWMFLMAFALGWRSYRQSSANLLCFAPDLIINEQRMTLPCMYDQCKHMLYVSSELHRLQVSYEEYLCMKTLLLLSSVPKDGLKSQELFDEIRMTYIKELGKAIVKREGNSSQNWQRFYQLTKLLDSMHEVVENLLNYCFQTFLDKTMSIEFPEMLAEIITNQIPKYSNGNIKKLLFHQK
Chain of Myc proto-oncogene protein (Homo sapiens) (P01106 whole entry, looked up): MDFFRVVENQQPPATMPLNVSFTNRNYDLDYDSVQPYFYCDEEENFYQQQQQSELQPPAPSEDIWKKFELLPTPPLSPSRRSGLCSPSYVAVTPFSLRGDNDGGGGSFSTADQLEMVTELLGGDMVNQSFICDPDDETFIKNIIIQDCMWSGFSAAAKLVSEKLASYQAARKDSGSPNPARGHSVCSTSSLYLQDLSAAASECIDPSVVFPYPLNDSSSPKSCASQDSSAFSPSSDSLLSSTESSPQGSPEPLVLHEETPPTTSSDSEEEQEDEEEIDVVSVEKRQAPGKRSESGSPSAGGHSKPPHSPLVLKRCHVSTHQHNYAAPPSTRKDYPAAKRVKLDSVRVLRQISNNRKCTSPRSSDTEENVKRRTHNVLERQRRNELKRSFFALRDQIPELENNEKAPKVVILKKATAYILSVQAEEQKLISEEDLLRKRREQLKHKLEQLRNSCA
Chain of Oxysterols receptor LXR-beta (Homo sapiens) (P55055 whole entry, looked up, the tested form may be a part): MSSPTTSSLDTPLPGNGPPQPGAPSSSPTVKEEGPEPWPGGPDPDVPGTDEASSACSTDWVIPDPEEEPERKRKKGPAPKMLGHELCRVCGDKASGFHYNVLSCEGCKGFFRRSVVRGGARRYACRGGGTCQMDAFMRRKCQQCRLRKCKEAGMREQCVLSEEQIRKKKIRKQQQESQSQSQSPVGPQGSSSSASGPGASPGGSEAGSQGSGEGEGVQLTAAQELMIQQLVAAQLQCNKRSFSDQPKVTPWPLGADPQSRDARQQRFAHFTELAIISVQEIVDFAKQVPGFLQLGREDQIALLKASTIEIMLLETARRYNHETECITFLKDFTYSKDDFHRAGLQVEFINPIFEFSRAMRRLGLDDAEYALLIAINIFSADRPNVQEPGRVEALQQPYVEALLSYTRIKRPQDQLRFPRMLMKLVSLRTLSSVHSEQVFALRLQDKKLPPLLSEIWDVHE

Take `CC(C)c1ccc(C(C)C)cc1`: the outcome in experiment [1], in experiment [2], in experiment [3], in experiment [4], in experiment [5] and in experiment [6] was inactive. Also, the result in experiment [7], in experiment [8], in experiment [9] and in [10] was inactive. The AC50 in experiment [11] is 158 µM (active); in experiment [12], 29.4 µM (active); in [13], 31.6 µM (active); in experiment [14], 35.3 µM (active); in experiment [15], 36 µM (active).
With `OCCN1CCNCC1`, the outcome in experiment [1], in experiment [2], in experiment [16], in experiment [17], in experiment [3] and in experiment [5] was inactive. Moreover, the result in [6], in [7], in [8], in experiment [9], in experiment [10] and in experiment [11] was inactive.
With `CC1CCC(C(C)(C)O)CC1` (stereo unspecified), the call in [1], in experiment [2], in experiment [17], in [4], in experiment [5] and in experiment [6] was inactive. Besides, the call in [7], in experiment [9], in experiment [18], in [19] and in experiment [10] was inactive.
As for `CCCCC/C=C/C=C/C=O`, the compound was classed as inactive in experiment [1], in [2], in [20], in [3], in experiment [4] and in experiment [5]. For the same compound, the result in experiment [6], in [7], in experiment [8], in [9], in experiment [18] and in [10] was inactive. Besides, the outcome in experiment [11] was inactive. Besides, the AC50 in experiment [19] is 40.6 µM (active); in [12] it was 29.5 µM (active); in [13] it was 31.5 µM (active); in [14], 29.3 µM (active); in experiment [15], 29.9 µM (active).
Take `CCCCCCCCCCCCSC`: the call in experiment [1], in experiment [2], in experiment [17], in experiment [3], in [4] and in [7] was inactive. Also, the compound was classed as inactive in experiment [9], in experiment [19], in experiment [10] and in experiment [11].

The AC50 is the concentration at which the activity in the assay is half-maximal.
